# High-throughput results as filed in PubChem BioAssay.
# In the library only some 3.2% were active in any assay of this set; here they are far more common.
# ALOX12 inhib – blocks human 12-lipoxygenase activity. P18054. purified 12-hLO, xylenol orange hydroperoxide absorbance. Potency, µM (doses to about 57.1 µM), without a hit: at the highest dose activity change, negative = inhibition, most hits filed as inhibitors. actives 0.12% (n = 150,000); note: potency is the fitted concentration of half-maximal effect; nearly all actives have a fitted effect of over 55% in size
# Target sequence (P18054 whole entry, looked up): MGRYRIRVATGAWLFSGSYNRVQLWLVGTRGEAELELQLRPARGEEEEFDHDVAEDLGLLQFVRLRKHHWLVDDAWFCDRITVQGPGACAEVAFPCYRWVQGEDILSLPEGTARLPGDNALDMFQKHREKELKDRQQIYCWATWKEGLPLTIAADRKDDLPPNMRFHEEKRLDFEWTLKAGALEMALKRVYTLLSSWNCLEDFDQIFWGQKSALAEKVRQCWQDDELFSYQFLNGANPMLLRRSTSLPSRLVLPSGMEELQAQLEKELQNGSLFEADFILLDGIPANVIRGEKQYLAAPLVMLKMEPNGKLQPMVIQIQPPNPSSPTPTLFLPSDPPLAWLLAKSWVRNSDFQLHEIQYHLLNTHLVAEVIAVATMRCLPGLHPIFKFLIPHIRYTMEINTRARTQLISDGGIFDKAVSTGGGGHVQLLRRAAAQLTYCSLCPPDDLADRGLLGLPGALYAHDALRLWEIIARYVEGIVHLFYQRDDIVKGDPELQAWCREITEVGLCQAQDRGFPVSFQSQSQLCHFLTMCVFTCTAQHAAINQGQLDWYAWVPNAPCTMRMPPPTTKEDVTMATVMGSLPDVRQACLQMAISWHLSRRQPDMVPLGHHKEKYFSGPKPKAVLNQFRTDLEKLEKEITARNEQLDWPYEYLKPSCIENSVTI
#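 Purified human 12hLO (150 nM final) was preincubated with compounds for 15 min at room temperature in 25 mM Hepes pH 7.0, 0.01% Triton X-100, then reacted with 40 uM arachidonic acid for 30 min. Hydroperoxide was detected with ferrous iron/xylenol orange.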
# PNC inhibitor – blocks assembly of the perinucleolar compartment. PC3M PTB-GFP, PNC prevalence imaging, 16 h; hits give low values. actives 3.1% (n = 140,000). activity change (PNC), negative = inhibition, % at 10 µM. AID 2417;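 active = readout at or below -70, meaning at least 70% loss of cells showing the perinucleolar compartment, a nuclear body marking cancer cells; inconclusive = readout between -30 and a set limit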;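 note: plate controls were DMSO wells for no effect and camptothecin positive control wells for full effect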
#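 Read-out is percentage of cells bearing a perinucleolar compartment, from automated 20x imaging of fixed, Hoechst-stained PC3M PTB-GFP cells. Cells were seeded 4 h, then exposed 16 h to compound (23 nl of library stock) in duplicate plates.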
# ALOX15B inhib – inhibitors of human 15-lipoxygenase 2 (ALOX15B); purified 15hLO-2, xylenol orange hydroperoxide absorbance; Potency, µM (series often up to 57.1 µM), without a hit: top-dose activity change, negative = inhibition, actives largely listed as inhibitors; O15296; actives 0.56% (n = 110,000); note: potency is the fitted concentration of half-maximal effect; nearly all actives have a fitted effect of over 60% in size
#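 Purified human 15hLO-2 (50 nM) preincubated 15 min with compound, then 45 uM arachidonic acid for 90 min at RT in 25 mM Hepes pH 7.5, 0.01% Triton X-100. Hydroperoxide detected by Fe-xylenol orange; 573/405 nm absorbance ratio.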
# * hit, by the source's call; ? = inconclusive; nt = not tested or not shown; [ ] = another dose, or the depositor's remark. Unless noted, calls come from the whole dose curve; as a rule, active = well fitted curve in the direction sought with a large enough effect; inconclusive = small, poorly fitted or top-dose-only effect, or another doubt; inactive = no such curve, though single readings can be large; an effect the other way counts as inactive or inconclusive. Unless noted, % is set by controls: 0 for no effect and ±100 for the full control effect.
SMILES,ALOX12 inhib,PNC inhibitor,ALOX15B inhib
CCOC(=O)c1sc(/N=C/c2c(C)[nH]n(-c3ccccc3)c2=O)c(C#N)c1C,-6%,-112*,-2%
CCc1[nH]c(=O)c(C#N)c2c1CSC(C)(C)C2,4%,5,nt
O=C(NC1CCCCCC1)c1ccccc1-c1ccccc1,-4%,-6,nt
c1cncc(-c2cc(-n3ccnc3)ncn2)c1,nt,nt,2%
Cc1cccn2c(=O)c3cc(C(=O)NC4CCCC4)c(=N)n(C4CCCC4)c3nc12,-4%,-22,6%[2.29 µM]
O=Cc1ccccc1Cl,-3%,nt,3%
CCOc1cc2c(cc1OCC)C(c1ccc(OC)cc1)N(c1ccccc1)C(=O)C2 (stereo unspecified),1%,-15,nt
CCCN(CC(=O)Nc1ccccc1C)C(=O)/C=C/c1cccs1,1%,21,nt
Cn1c(SCC(=O)NCc2cccs2)nnc1-c1ccc(S(=O)(=O)N2CCCC2)cc1,-2%,-19,1%
CCCCc1nc2c(c3c1C[C@H](C)OC3)CN(C(=O)Cc1cccs1)CC2,0%[11.4 µM],nt,nt
O=C(NCC1CCCO1)c1ccccc1 (stereo unspecified),2%,5,8%
CCOC(=O)c1ccc(NC(=S)Nc2ccccn2)cc1,-2%,?,?
CCc1nc2ccccc2[nH]1,4%,9,2%
O=C1c2ccccc2NC2(CCCCC2)N1N=C1CCCCC1,0%,-27,nt
COc1ccc(CCNc2nnc(Sc3nnnn3-c3ccccc3)s2)cc1OC,-3%,-97*,-6%
COc1ccc(Cl)cc1NC(=O)Cc1c(F)cccc1Cl,-1%,57,nt
CN(C(=O)COc1ccc(C(C)(C)C)cc1)C1CCS(=O)(=O)C1 (stereo unspecified),-3%,-120*,8%[11.4 µM]
COc1ccccc1CN(Cc1ccco1)S(=O)(=O)c1ccc(-n2cnnn2)c(OC)c1,-2%,2,-9%
Cc1cc(C)c(S(=O)(=O)N2CCCCC2)c(C)c1N(C)S(=O)(=O)c1ccccc1,7%,63,-7%
NC(=O)c1ccccc1NC(=O)CCc1ccccc1,0%,1,2%
COc1cccc(OC)c1OCC(O)CN1CCN(c2ccccc2)CC1 (stereo unspecified),-3%,-29,9%
Cc1ccc(NC(=S)NN(C)c2cc(C)nc(C)n2)cc1,-1%,-13,nt
Cc1cccc(NC(=O)N[C@@H](C)C(=O)O)c1,8%,-113*,6%
Cn1nc(C(F)(F)F)c(/C=N/OC(=O)c2ccccc2Cl)c1SCc1ccccc1Cl,3%,-28,4%
CN(C)S(=O)(=O)c1cccc(NC(=O)COC(=O)CCC(=O)c2ccc(F)cc2)c1,4%,11,nt
SMILES,ALOX12 inhib,PNC inhibitor,ALOX15B inhib
N=c1c2c(-c3ccccc3)c(-c3ccccc3)n(Cc3ccco3)c2ncn1CCCn1ccnc1,2%,-98*,nt
Cc1cc(C)n2cc(CSCc3ccccc3)nc2n1,6%,-89*,nt
CCNc1ncc2nc(-c3ccc(OC)cc3)c(=O)n(CCOC)c2n1,nt,nt,-1%
Cc1ccc(S(=O)(=O)NC2(C(F)(F)F)NC(=O)N(C)C2=O)cc1 (stereo unspecified),10%,-87*,2%
N/C(=N\O)c1ccc(NC(=O)c2cccs2)cc1,5%,-17,-7%
Cc1ccc(N2C(=O)c3cccc4c(N5CCN(C)CC5)ccc(c34)C2=O)c2cccnc12,-1%,-83*,0%
O=C(c1ccncc1)N1CCC2(CC1)CN(c1ccccn1)C2,-1%,nt,-2%
Cc1c(Cl)cccc1NC(=S)N(CCCN1CCOCC1)Cc1cccs1,8%,?,nt
COc1cc(C(=O)OCC(=O)N(C)Cc2ccccc2)cc(OC)c1OC,-4%,-100*,nt
C=CCNC(=S)Nc1ccc(Br)cc1F,-5%,-88*,nt
S=C1NCCc2ccc(Cl)cc2C1c1ccccc1Cl (stereo unspecified),?,-100*,nt
CCCCCCC(C)NC(=S)Nc1cc(S(=O)(=O)N(C)C)ccc1C (stereo unspecified),-1%,?,nt
CCc1ccc(C(=O)NC(=S)Nc2ccc3c(c2)OCCO3)cc1,14µM*,12,nt
O=C(N/N=C/c1cc(Cl)ccc1O)c1ccc(Br)cc1,-17%,-107*,nt
CC1(C)O[C@H]2C[C@@H]3[C@H]4CCC5=CC(=O)CC[C@@]5(C)[C@]4(F)[C@@H](O)C[C@@]3(C)[C@@]2(C(=O)CCl)O1,-2%[25.6 µM],nt,-2%[25.6 µM]
Cc1cc([N+](=O)[O-])ccc1NC(=O)/C=C/c1cccs1,-6%,-112*,nt
COc1ccc(CCCn2ncc3c2nc(N)n2nc(-c4ccco4)nc32)cc1,1%[0.00818 µM],nt,-3%[0.0915 µM]
CCOC(=O)COC(=O)c1ccc(Oc2cc(C)nc(SC)n2)cc1,-6%,31,nt
CC(C)(C)OC(=O)NCCc1nnc(SCc2ccc(Cl)cc2Cl)o1,-4%,?,4%
COc1cc(/C=N/NC(=O)c2[nH]nc3c2CCc2ccccc2-3)ccc1O,-5%,36,nt
CCOC(=O)/C(=C\c1ccccc1)C(=O)c1cc(C(C)=O)c(Nc2ccccc2)s1,0%,7,-13%
CC[C@H](C)[C@H](NC(=O)OCC1c2ccccc2-c2ccccc21)C(=O)O,-1%,nt,-5%
N#CCC(=O)Nc1ccccc1C(=O)O,-2%,30,6%
O=C(NCCc1ccccc1)C1CCC(CNc2c(N3CCCCC3)c(=O)c2=O)CC1 (stereo unspecified),0%,63,nt
COc1ccc(-c2cc(C(=O)N/N=C/c3ccc4c(c3)OCO4)c3ccccc3n2)c(OC)c1,-22%,17,-15%
SMILES,ALOX12 inhib,PNC inhibitor,ALOX15B inhib
CCCCS(=O)(=O)N1CCc2nc(COc3ccccc3)c3c(c2C1)CO[C@@H](C)C3,-3%[11.4 µM],nt,nt
O=C(c1cc2ccccc2oc1=O)N1CCN(c2ncccn2)CC1,6%,-22,-1%
CC(=O)Nc1cc(N2C(=O)CCC2=O)ccc1Cl,-3%,-82*,nt
Cc1ccc(Cn2c(/C=C/c3ccco3)nc3ccccc32)cc1,?,-19,nt
c1ccc2[nH]c3cc4ncnc4cc3nc2c1,-3%,-81*,nt
FC(F)(F)c1ccc(N=Cc2sc(N3CCOCC3)nc2-c2ccccc2)cc1,2%,54,nt
Cc1c(C(=O)NCc2ccc3c(c2)OCO3)oc2ccc(S(=O)(=O)N3CCCCCC3)cc12,-16%,?,-2%
Cc1ccc(C(=O)NC(=S)Nc2ccc(Oc3ccc(Cl)cc3)cc2)cc1,-8%,23,13µM*
O=C(Cn1cnc2sc(-c3ccccc3)cc2c1=O)NCc1ccco1,-3%,-90*,?
COc1cccc(/C=C/C(=O)O)c1C(C)C,0%,nt,1%
COc1ccc(S(=O)(=O)Nc2ccccc2C(=O)O)cc1,-4%,nt,nt
CC(C)C(=O)NC(=S)Nc1ccc(S(=O)(=O)Nc2ccccc2)cc1,-12%,?,nt
O=C(NCc1ccc2c(c1)OCO2)c1ccc(CS(=O)(=O)c2ccc(Br)cc2)o1,-12%,-87*,1%
O=C(NCCCn1ccnc1)c1cc(-c2ccc3c(c2)OCO3)on1,-10%,-91*,20%
